This is a sample that favours compounds with a hit; in the whole collection about 3.8% have one here.
Wnt bcat act: Wnt/beta-catenin pathway activation; activation, % at 9.35 µM; AID 743398; Wnt/beta-catenin reporter cell assay, activator, plate reader; actives 1.2% (n = 300,000); in the data active = activation above about 30%, passing the limit was not always enough; inconclusive = no clear call, values can overlap the other calls;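 also: 0% = neutral control wells and 100% = positive control wells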
esBAF inh: inhibitors of esBAF chromatin remodeling in mouse ES cells; Bmi1-luciferase knock-in reporter, 24 h; 100% = twice the neutral-well signal; reporter increase, % at 12.5 µM; actives 2% (n = 350,000); AID 602393; in the data active = activation above about 40%; inconclusive = no clear call, values can overlap the other calls;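 also: 0% = median of the plate's neutral control wells and 100% = double that signal; a rise in the Bmi1 reporter signal indicates esBAF inhibition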
HSF1 inhib: HSF1 inhibition; NIH3T3-HGL HSE-luciferase, MG132-induced, luminescence 8 h; hits give low values; activity change, negative = inhibition, % at 7.5 µM (by protocol); actives 0.77% (n = 300,000);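 active = more than half of replicate wells show activity change below -50%, luminescence cut by over half; inconclusive = some wells, but at most half, below -50%; inactive = no replicate well below -50%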;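 also: luciferase reports HSF-1 transcriptional activity via heat shock element; 0% = median of DMSO wells and -100% = zero luminescence signal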
HSF1 activator: increases HSF-1 driven luciferase reporter signal; NIH3T3-HGL HSF-1 luciferase reporter, MG132, 8 h; 100% = twice DMSO control signal; activation, % at 9 µM; actives 1.7% (n = 300,000); AID 504408;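 active = mean replicate activation of at least 50% with a set share of replicates each reaching 50%; inconclusive = only one of those two conditions met; inactive = mean below 50% and too few replicates reaching it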;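 also: 0% = median of the neutral control wells and 100% = twice that signal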
MITF act: increases MITF-driven TRPM1 promoter luciferase signal; actives 0.75% (n = 300,000); SK-MEL-5 TRPM1-promoter luciferase, 24 h; % of positive control, neutral wells = 0; activation, % at 12.5 µM;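 active = mean activation of at least 80% with every replicate also reaching 80%; inconclusive = mean reaches 80% but some replicate falls short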;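 also: 0% = neutral control wells and 100% = parthenolide positive control wells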
* marks the source's active call; other numbers are inactive results; ? = inconclusive; / = no result given.

SMILES	Wnt bcat act	esBAF inh	HSF1 inhib	HSF1 activator	MITF act
COc1ccc(OCC(=O)N/N=C2\CCc3ccccc32)cc1	/	9.7	-3.7	6.7	14.0
O=C(N/N=C\c1cn[nH]c1-c1ccccc1)c1cccs1	2.7	/	-74.1*	-80.1	3.4
CCCNC(=O)[C@H]1[C@H](CO)[C@H]2Cn3c(ccc(-c4ccccc4OC)c3=O)[C@H]2N1C(=O)CC	/	7.0	/	/	/
Cc1occc1C(=O)N/N=C/c1cccc2ccccc12	18.3	68.8*	27.0	63.5*	97.4*
O=C(C[C@@H]1CC[C@H]2[C@@H](COC[C@@H](O)CN2S(=O)(=O)c2ccccc2F)O1)NCc1ccccc1F	/	2.6	/	/	/
COc1ccc(C(=O)NNC(=S)NC(=O)c2ccc(OC)cc2)cc1	0.2	14.5	-2.9	-11.4	/
COC(=O)c1ccccc1OCCOc1ccccc1C(=O)OC	-0.8	-6.6	-6.1	-1.2	-12.4
COCC#Cc1ccc2c(c1)O[C@H](CN(C)C(=O)C1CCC1)[C@@H](C)CN([C@H](C)CO)S2(=O)=O	/	1.0	/	/	/
O=C(Nc1nccs1)c1ccc(-c2ccccc2[N+](=O)[O-])o1	35.1*	86.2*	40.2	34.0	79.1
COC(CNc1ncnc2sc(-c3ccccc3)cc12)OC	1.1	22.3	8.6	22.1	21.3
O=C(/C=C/Nc1ccc(F)c(F)c1)c1cccs1	25.3	/	26.7	33.2	2.8
CCCc1ccc(OCc2ccc(C(=O)N3CCSCC3)o2)cc1	12.1	47.1*	10.5	15.6	39.4
Cc1ccc(C2CC(c3cccs3)=NN2C(=O)CCl)cc1 (configuration not stated)	17.6	62.0*	8.0	11.3	-52.4
Cc1ccccc1N/N=C/c1sc(=O)n(Cc2cccc(C(=O)O)c2)c1Cl	5.3	6.4	11.6	8.1	-6.5
COc1ccc(-c2ccc3n(c2=O)C[C@@H]2[C@@H](CO)[C@H](C(=O)NC4CCC4)N(S(C)(=O)=O)[C@H]32)cc1	/	-5.4	/	/	/
COc1ccc(CCNC(=O)c2ccc(CNS(=O)(=O)c3cccc(Cl)c3)cc2)cc1OC	/	/	19.8	59.9*	1.0
O=C(c1ccc2ccccc2c1)c1c[nH]cc1-c1ccccc1	5.9	13.3	5.2	-4.8	16.1
O=C(COc1ccccc1[N+](=O)[O-])Nc1ccc2c(c1)OCO2	15.9	57.9*	17.6	24.6	60.6
CC(=O)Nc1ccc(S(=O)(=O)N2CCN(C(=O)c3ncoc3-c3cccc(C)c3)CC2)cc1	26.7	2.3	2.2	8.6	0.5
Cc1ccc(C(=O)Cn2c(C(=O)/C=C/c3ccccc3)nc3ccccc32)cc1	/	-36.5	166.0	185.7*	/
CC(C)NC(=O)N(C)C[C@@H]1Oc2c(NS(=O)(=O)c3ccc(Cl)cc3)cccc2C(=O)N([C@H](C)CO)C[C@H]1C	/	-5.2	/	/	/
O=C(CCN1CCCCC1)NCC[C@H]1CC[C@@H](NC(=O)C2CCCC2)[C@H](CO)O1	/	-0.7	/	/	/
O=C(Nc1nc2ccc(Cl)cc2s1)C1CCCO1 (configuration not stated)	/	49.4*	-15.2	-13.3	60.7
CC(C)C(=O)Nc1ccc2nn(-c3ccc(F)cc3)nc2c1	/	2.4	14.5	21.4	/
COc1ccc(C(=O)C(=NN)c2ccccc2)cc1	-1.9	45.1*	/	/	/
SMILES	Wnt bcat act	esBAF inh	HSF1 inhib	HSF1 activator	MITF act
O=C1C(Cl)=C(Nc2ccccc2O)C(=O)N1CCc1ccccc1	-0.8	62.2*	20.9	28.2	-2.4
O=C(OCc1ccccc1)N1CCC2CC1c1ccc(/C=C/CCCCl)cc12 (configuration not stated)	1.2	59.0*	/	/	/
CCNC(=S)Nc1ccc2c(c1)oc1ccccc12	38.4*	63.3*	4.8	8.2	?
COc1ccc(S(=O)(=O)Nc2ccc3c(c2)CC(=O)N([C@H](C)CO)C[C@@H](C)[C@@H](CN(C)S(=O)(=O)c2ccc(C)cc2)O3)cc1	/	-7.8	/	/	/
COc1cc(OC)c2c(=O)cc(-c3ccccc3)oc2c1	52.3*	35.6	12.6	16.6	47.1
COc1cccc(Nc2nc3ccc(OC)cc3s2)c1	1.5	/	25.5	46.0	114.8*
O=C(COc1ccccc1[N+](=O)[O-])N/N=C/c1cccc(OC(=O)c2ccc3c(c2)OCO3)c1	28.6	/	28.3	?	95.1*
CC(C)(C)c1ccc(NC(=S)NCc2cccs2)cc1	/	44.4*	105.5	144.9*	36.1
CC(C)CC#Cc1ccc2c(c1)O[C@@H](CN(C)CC1CCOCC1)[C@H](C)CN([C@H](C)CO)S2(=O)=O	/	-4.1	/	/	/
COc1ccc(-c2ccc(C(=O)NCc3ccccc3)c3occc23)c(C)c1	9.8	49.6*	/	/	/
Cc1ccc(-c2csc(NC(=O)c3ccc(Br)cc3)c2C(=O)O)cc1	16.4	42.9	2.8	24.3	106.3*
Cc1ccc(C(=O)Nc2ccc(Cl)cc2C(F)(F)F)c(Cl)c1	14.3	/	11.4	5.7	59.0
Cc1cc(N2CCOCC2)n2ncc(-c3ccc(Cl)cc3)c2n1	8.5	/	/	/	/
O=C1c2ccccc2NC(c2ccc(O)cc2)N1/N=C/c1ccc(O)cc1 (configuration not stated)	26.8	/	28.5	70.1*	52.1
Cc1occc1C(=O)NNC(=O)c1ccccc1F	37.3*	/	3.0	-0.4	25.9
C[C@H](CO)N1C[C@H](C)[C@@H](CN(C)C(=O)c2cccc(F)c2)Oc2ncc(C3=CCCCC3)cc2C1=O	/	2.3	/	/	/
CCOc1ccc(NC(=O)CCCn2c(=S)[nH]c3ccsc3c2=O)cc1	-1.5	/	-8.2	-6.1	-4.9
CC(=O)c1cccc(NC(=S)NC(=O)c2ccc(Cl)cc2)c1	17.5	/	5.6	41.2	97.2*
C[C@@H]1CN([C@@H](C)CO)C(=O)c2ccccc2-c2ccccc2CO[C@H]1CN(C)C(=O)C1CC1	/	-4.2	/	/	/
CO[C@@H]1CN(C)C(=O)c2ccc(NC(=O)NC(C)C)cc2OC[C@H](C)N(Cc2ccccc2)C[C@@H]1C	/	1.4	/	/	/
COc1ccc(C(=O)Nc2ccc(Nc3ccccc3)cc2)cc1[N+](=O)[O-]	-0.2	5.6	6.2	9.8	/
COc1ccc(NC(=O)c2cc(-c3cc(C)ccc3O)n[nH]2)cc1Cl	13.5	7.8	13.3	4.4	/
O=C(/C=C/c1ccco1)c1ccc(O)cc1	/	/	12.7	25.9	/
O=C([C@H]1[C@H](CO)[C@H]2Cn3c(cccc3=O)[C@H]2N1C(=O)CC1CC1)N1CCCCC1	/	-2.2	/	/	/
O=C(Nc1nnc(-c2ccccc2Cl)s1)C1CCN(S(=O)(=O)c2ccc(Cl)cc2)CC1	-0.9	/	13.2	56.0*	7.6
Cc1cccc(C(=O)NC2CCN(C(=O)Nc3ccc(F)cc3)CC2)c1	-1.4	-0.8	-53.9*	-63.2	-5.6
O=c1cc(-c2ccc(O)c(O)c2)oc2cc(O)cc(O)c12	9.3	24.7	0.2	-3.5	100.9*
